# Source: PubChem
# The sample as a whole holds a higher share of hits than the screen did.
# Pf Dd2 growth – blocks in vitro growth of P. falciparum Dd2; hit rate 4.3% among 120,000; Potency, µM (top dose mostly 28.9 µM), most hits filed as inhibitors; P. falciparum Dd2 growth, SYBR Green, 72 h; AID 1347417; active = well fitted inhibition curve with a large enough effect; also: nearly all actives have a fitted effect of over 65% in size
#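 Readout: SYBR Green fluorescence, 485 nm excitation, 535 nm emission, after ~16 h lysis at 37C. Before that, Dd2-infected red cells (2.5% hematocrit) grew 72 h with compound, 29 uM top final concentration.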
# Numbers stand for hits; 0 = inactive; [ ] = remark or other dose.
SMILES,Pf Dd2 growth
CC(C)c1ccc2c(c1)NC(c1ccncc1)=NC(c1cccs1)=N2,0
COc1ccc([C@H]2C[C@@H](O)[C@@H](O)[C@@H]2NCc2cccc(C(F)(F)F)c2)cc1,8.9µM
CCCNC(=O)NC[C@@H]1C=C(C)[C@H](Cc2nc3ccccc3[nH]2)C[C@H]1C(C)C,0
Cc1ccc2sc(N(CCCN(C)C)C(=O)c3ccco3)nc2c1C,8.9µM
CN(C)CCN(C)C[C@@H]1CN(C(=O)c2ccc(=O)n(C)c2)C[C@@H]1CO,0
CCc1ccc(C2c3c(-c4ccccc4)n[nH]c3C(=O)N2c2ccc(C(=O)O)cc2)cc1 (stereo not given),0
CC(C)c1noc(-c2cn(C3CCN(C(=O)c4cc(Cl)ccc4F)C3)nn2)n1 (stereo not given),0
COCCOC1CCN(C(=O)Cc2c[nH]c3ccccc23)CC1,0
COc1ccc(C)cc1NS(=O)(=O)c1cc2c3c(c1)CC(=O)N3CCC2,0
CCC(=O)N1[C@H]2CC[C@@H]1c1cnc(-c3ccc(F)cc3)nc1C2,0
COCC(=O)N1CCC2(CC1)C(=O)Nc1cc(Oc3ccccc3)c(OC)cc12,0
Cc1ccc(-c2noc(-c3ccc(NCC4CCCO4)c([N+](=O)[O-])c3)n2)cc1 (stereo not given),0
Cc1ccc(NC(=O)Cn2c(=O)n(Cc3ccc(C(=O)NCc4ccc5c(c4)OCO5)cc3)c(=O)c3ccccc32)cc1,8.9µM
CNC(=O)[C@@H]1CN(S(=O)(=O)C(C)C)C[C@H]1c1n[nH]c(C)n1,0
O=C(C1CCC1)N1[C@H]2CC[C@@H]1c1cnc(-c3ccc(F)cc3)nc1C2,13µM
COc1ccc(-c2cc(N3CCN(C(=O)c4cccc(C)c4)CC3)n[nH]2)cc1,0
CC(C)N1CCN(C(=O)CCC[C@@H]2[C@H]3CCCN4CCC[C@@H](CN2C(=O)c2ccccc2)[C@@H]34)CC1,0
FC(F)(F)Oc1ccc2c(c1)NC(c1ccncc1)=NC(c1cccs1)=N2,0
COc1ccc(F)c(F)c1CN1CCC2(CCNCC2)C1,0
COc1ccc(-c2cccc3c2CCNC3)cc1OC,11µM
CC1(C)CN(C(=O)Cn2cc(C(F)(F)F)ccc2=O)C[C@]1(C)O,0
CC(=O)N1CCC(N[C@H]2C[C@@H](Cc3cc(CN4CCOCC4)on3)C2(C)C)CC1,0
O=C(CSc1nc2c([nH]c3ccccc32)c(=O)n1-c1ccc(Cl)cc1)c1ccccc1,0
CC(C)N1CCN(C(=O)CCC[C@@H]2[C@H]3CCCN4CCC[C@@H](CN2Cc2ccccc2)[C@@H]34)CC1,3.98µM
O=C(c1cn2c(n1)CNCC2)N1C[C@H](c2ccccc2)[C@@H]2[C@H]1C1CCN2CC1,0
SMILES,Pf Dd2 growth
c1ccc(C2=NOC3(CCN(Cc4cccc5ccccc45)CC3)C2)cc1,0
COC1C(=O)N(C2CCN(Cc3cn(C)c4ccccc34)CC2)C12CCOCC2 (stereo not given),0
O=C1NCc2ccccc2CC12CCCCN2CC1CCOCC1 (stereo not given),0
Cc1ccc(CN2CCCC(c3nc(C(C)C)no3)CCNC(=O)CC2)o1 (stereo not given),0
CCc1cnc(N2CCC3(CC2)C(=O)Nc2cc(OCc4ccccc4)c(OC)cc23)nc1,0
COC[C@H]1CCCN1C(=O)CC[C@H]1CNC(=O)[C@@H]2[C@@H](CCN2C)N1C,0
Cc1ccc(Cl)cc1NC(=O)Cn1c(=O)n(Cc2ccc(C(=O)NCc3ccc4c(c3)OCO4)cc2)c(=O)c2ccccc21,0
Cc1ccccc1NC(=O)Cn1c(=O)n(CCCC(=O)NCc2ccc3c(c2)OCO3)c(=O)c2ccccc21,0
O=C(NC1CCCCC1)c1cc2n(n1)CC(c1ccc(Cl)cc1)OC2 (stereo not given),0
C=CCc1cc(-c2c(-c3ccccc3)ncn2CCCO)cc(OC)c1O,0
O=C(Nc1cccc(C(F)(F)F)c1)N[C@H]1CO[C@H]2[C@@H]1OC[C@H]2O,0
Cc1sc2ccn(Cc3ccc(F)cc3)c(=O)c2c1C(=O)NCc1cccs1,0
CC1(C)C(=O)N(Cc2ccccc2)[C@H]2CN(CC3CCOC3)C[C@H]2[S+]1(=O)[O-] (stereo not given in full),0
OCCOCCn1cnc(-c2ccccc2)c1-c1ccccc1Cn1cccn1,0
Cc1cc(F)ccc1OC1CN(Cc2cccnc2)C1,6.3µM
Cc1cnc(C2CC2)n1C1CCN(C(=O)C2CC2)CC1,0
O=C(CCC[C@H]1NC[C@@H]2C[C@H]1CN(Cc1ccccc1)C2)NCCN1CCCCC1,0
COc1cccc(S(=O)(=O)N2CCC3(CC2)CNC(C(=O)O)C3)c1 (stereo not given),0
O=C(C1CCCCC1)N1[C@H]2CC[C@@H]1c1cnc(-c3ccc(F)cc3)nc1C2,0
O=C(NC1CCCC1)c1cc2n(n1)CC(c1ccc3c(c1)OCO3)OC2 (stereo not given),0
Cc1ncccc1C(=O)N1[C@H]2CC[C@@H]1c1cnc(-c3ccc(F)cc3)nc1C2,0
CCc1cnc(N2CCC(Oc3cnc4c(ccn4CCN[S+](C)(=O)[O-])c3)CC2)nc1,0
COC(=O)c1ccc(C2Nc3c(C)cccc3-c3cc(C)nn32)cc1 (stereo not given),0.447µM
COCc1cn(C[C@H]2C[C@@H](NC(=O)c3cncnc3)[C@H](O)[C@@H]2O)nn1,0
CCNC(=O)N1CCCC(Cc2noc(-c3cnccn3)n2)C1 (stereo not given),0
SMILES,Pf Dd2 growth
Cc1ccc(Nc2nc(C)c(NC(=O)c3ccc(C)cc3)c(Nc3ccc(C)cc3)n2)cc1,8.9µM
Cc1nc(-c2cccs2)cc([C@H]2CN3CC[C@H]2C[C@@H]3CNC(=O)Nc2cccc(C(F)(F)F)c2)n1,8.9µM
NC(=O)CCC[C@H]1NC[C@@H]2C[C@H]1CN(Cc1ccccc1)C2,0
OCC#Cc1ccc(CN2CCC3(CCNCC3)C2)cc1,0
COCCN(C)C[C@H]1C[C@H](CO)CN(C(=O)c2c(C)cccc2OC)C1,0
Cn1cnc2ccc(-c3cccc(C(F)(F)F)c3)nc2c1=O,4.47µM
O=C1NCCCCCN(S(=O)(=O)c2cccs2)[C@H]2CCCC[C@@H]12,0
CCNC(=O)N1CCCCCNC(=O)CC1c1ccccc1 (stereo not given),0
CC(=O)N1CCC(C(=O)NC[C@@H]2C=C(C)[C@H](CC(=O)N(C)Cc3ccccc3)C[C@H]2C(C)C)CC1,0
CCC1(C(=O)Nc2cccc(OC)c2)CCCCC(=O)N1 (stereo not given),0
CC1(c2cccnc2)N(Cc2ccccc2)C(=O)OC12CCN(C(=O)CN1CCOCC1)CC2 (stereo not given),0
CCN(CC)CCSc1nc2ccccc2c(=O)n1-c1ccc(Cl)cc1,7.9µM
O=C(CCc1nnn2c1CN(C(=O)Cc1c[nH]c3ccccc13)CC2)N1CCCC1,0
COc1ccccc1CN1CCC2(CC1)OC(=O)N(Cc1ccc(NC(C)=O)cc1)C2(C)c1ccccc1 (stereo not given),13µM
CCN(CC)c1ccc(C2Nc3ccccc3-c3cc(C)nn32)cc1 (stereo not given),0
Cc1cc(OCC(=O)c2ccc3c(c2)N(CC(=O)NCC2CCCO2)C(=O)CO3)ccc1C(C)C (stereo not given),0
O=C(NCCc1noc(C2CC2)n1)C1CCCC1,0
O=C(CC(c1ccc(Cl)cc1)c1c[nH]c2ccc([N+](=O)[O-])cc12)N1CCOCC1 (stereo not given),0
Cc1ccc(-c2nnc(Nc3ccccc3O)c3ccccc23)cc1,0
CCOC(=O)c1ccc(N2C(=O)c3n[nH]c(C)c3C2c2ccc(C(C)C)cc2)cc1 (stereo not given),0
O=C(CC(c1ccc(F)cc1)c1cn(Cc2ccccc2)c2ccc([N+](=O)[O-])cc12)N1CCOCC1 (stereo not given),0.18µM
O=C1Cc2c(-c3ccccc3OCc3ccccc3)n[nH]c2CN1Cc1ccccc1,10µM
